Screening results from PubChem BioAssay.
HepG2 viability: qHTS for Inhibitors of TGF-b: Cytotox Counterscreen; HepG2 CAGA-GFP viability, ATP luminescence, 18 h; Potency, µM (doses to about 46.1 µM), inactives show top-dose activity change, negative = cytotoxicity, most hits filed as cytotoxic; 410,000 tested, 0.76% active; further: potency means the concentration at half of the fitted maximal effect
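HepG2 CAGA-GFP cells (1000/well, DMEM with 1% FBS) received compound, then TGF-beta at 500 pg/mL final, and were incubated 18 hours at 37 degrees C. Viability was read by CellTiter-Glo luminescence. Media-only wells were set as complete cell-killing and DMSO as no toxicity.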
DT40 TDP1 CPT: qHTS for Inhibitors of human tyrosyl-DNA phosphodiesterase 1 (TDP1): qHTS in cells in presence of CPT. chicken DT40 Tdp1-/-;hTDP1 cells + 20 nM CPT, ATP luminescence, 48 h. Potency, µM (series often up to 46.2 µM), for the others: at the top dose activity change, negative = growth inhibition, most hits filed as inhibitors. 420,000 tested, 12% active; further: potency means the concentration at half of the fitted maximal effect; on the % scale 0 is the no-effect control and ±100 the full control effect; nearly all actives have a fitted effect of over 55% in size
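Cell growth measured by CellTiter-Glo luminescence after a minimum 48 h, 37 C compound exposure with 20 nM CPT in Tdp1-knockout DT40 cells stably expressing hTDP1, seeded 400/well; qHTS titration format.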
TGFb SMAD3 inh: qHTS for Inhibitors of TGF-b; HepG2 CAGA-GFP TGF-b/SMAD3 reporter, GFP fluorescence, 18 h; TGF-beta stimulated, 500 pg/mL final; Potency, µM (highest dose often 46.1 µM), without a hit: at the highest dose activity, negative = inhibition, usual class: inhibitors; 410,000 tested, 1.2% active; further: potency means the concentration at half of the fitted maximal effect; on the % scale 0 is the no-effect control and ±100 the full control effect; nearly all actives have a fitted effect of over 65% in size
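HEPG2 CAGA-GFP reporter cells (1000/well, DMEM with 1% FBS) received compounds, then recombinant TGF-beta at 500 pg/mL final for 18 hours at 37 degrees C. Per-cell GFP summed per well was normalised to unstimulated and stimulated DMSO controls before curve fitting.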
IL1B secr inh: qHTS for Inhibitors of Inflammasome Signaling: IL-1-beta AlphaLISA Primary Screen | THP-1 LPS/ATP IL-1B secretion, AlphaLISA, 16 h; active compounds read low | activity change, % at 57.5 µM | 360,000 tested, 4.7% active; in the data active means activity change below about -50%; inconclusive means mostly about -30% to -49%; further: on the % scale 0 is the no-effect control and ±100 the full control effect
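THP-1 cells pretreated 1 hr with compounds (up to 57.5 uM final), then stimulated with LPS (250 ng/mL final) plus ATP (1.25 mM final); secreted IL-1B measured by AlphaLISA after 16 hr, decreased signal indicating inhibition.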
TDP1 block: qHTS Assay for Inhibitors of Tyrosyl-DNA Phosphodiesterase (TDP1); recombinant TDP1, AlphaScreen DNA substrate cleavage; Potency, µM (top dose mostly 130 µM), inactives show top-dose activity change, negative = inhibition, usual class: inhibitors; 350,000 tested, 0.28% active; further: potency means the concentration at half of the fitted maximal effect; on the % scale 0 is the no-effect control and ±100 the full control effect; nearly all actives have a fitted effect of over 40% in size
Target sequence (Q9NUW8 whole entry, looked up): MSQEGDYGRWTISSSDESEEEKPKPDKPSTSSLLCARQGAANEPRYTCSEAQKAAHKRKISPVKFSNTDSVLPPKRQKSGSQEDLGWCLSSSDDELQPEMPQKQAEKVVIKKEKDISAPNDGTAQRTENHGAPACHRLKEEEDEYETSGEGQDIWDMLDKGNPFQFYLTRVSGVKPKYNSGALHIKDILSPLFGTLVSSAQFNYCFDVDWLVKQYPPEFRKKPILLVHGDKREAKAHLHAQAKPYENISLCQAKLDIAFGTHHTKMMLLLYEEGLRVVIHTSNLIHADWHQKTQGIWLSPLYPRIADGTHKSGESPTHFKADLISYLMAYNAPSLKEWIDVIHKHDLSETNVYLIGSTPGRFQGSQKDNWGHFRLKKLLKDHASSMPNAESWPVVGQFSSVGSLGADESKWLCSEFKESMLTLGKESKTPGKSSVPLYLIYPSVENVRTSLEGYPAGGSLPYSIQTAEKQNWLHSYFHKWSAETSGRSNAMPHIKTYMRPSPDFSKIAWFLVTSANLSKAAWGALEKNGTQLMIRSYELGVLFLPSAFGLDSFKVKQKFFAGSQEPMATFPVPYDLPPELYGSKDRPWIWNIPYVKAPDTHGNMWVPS
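AlphaScreen read-out: signal falls as enzyme removes the 3' tyrosine-FITC from a 5'-biotinylated DNA oligo (15 nM, 5 min, RT). Enzyme was E. coli-made recombinant Tdp1 at 1 nM, exposed to compound for 15 min beforehand; beads 10 ug/ml, 10 min.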
TDP1 cell noCPT: qHTS for Inhibitors of human tyrosyl-DNA phosphodiesterase 1 (TDP1): qHTS in cells in absence of CPT; DT40 Tdp1-/- hTDP1 cells, no CPT, ATP luminescence, 48 h; 420,000 tested, 15% active; Potency, µM (titrated, usually from 46.2 µM), for inactives: at the top dose activity change, negative = growth inhibition, actives largely listed as inhibitors; further: potency means the concentration at half of the fitted maximal effect; on the % scale 0 is the no-effect control and ±100 the full control effect; nearly all actives have a fitted effect of over 55% in size
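Chicken DT40 Tdp1-/- cells complemented with human TDP1, screened without camptothecin (DMSO vehicle only), 400 cells/well. Compounds pin-transferred, cells incubated at 37 °C for at least 48 hr. Growth read as ATP-dependent luminescence (CellTiter-Glo, 30 min at RT).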
The depositor's hits bear a star; ? = inconclusive; . = no result given; ! = repeats disagree; [ ] = remark or other dose. A selection: hits, their analogues and other compounds. The true share with any hit is near 18%. Unless noted, the call rests on the fitted dose curve; in most records, active means well fitted curve in the direction sought with a large enough effect; inconclusive means small, poorly fitted or top-dose-only effect, or another doubt; inactive means no such curve, though single readings can be large; an effect the other way counts as inactive or inconclusive.

SMILES	HepG2 viability	DT40 TDP1 CPT	TGFb SMAD3 inh	IL1B secr inh	TDP1 block	TDP1 cell noCPT
O=C(Nc1ccc2c(c1)OCCO2)c1cccn(Cc2ccccc2)c1=O	-27%	?	?	.	5%	?
COC(=O)C1=C(c2ccccc2)C[C@@H]2CC[C@H]1N2C(=O)NCc1ccccc1	-8%	0%	-1%	13	.	-25%
COc1nc2ccccc2nc1N1CC1	1%	0.92µM*	26%	32	.	1.6µM*
CCOC(=O)[C@]12Cc3cc(C)ccc3[C@H]1N(C)C(=O)c1cc(OC)ccc12	.	21µM*	.	-116*	.	23µM*
CCN(CC)C(=O)c1ccc2c(c1)C1C(Cl)C(Sc3ccccc3[N+](=O)[O-])CC1C(C(=O)O)N2 (stereo unspecified)	-1%	?	-10%	?	3%	21µM*
CNC(=O)Oc1ccc2c(c1)[C@@]1(C)CCN(C)C1N2C (stereo partly specified)	.	?	.	.	9%[56.1 µM]	?
CCCN1[C@H](C(=O)OC)C[C@@H]2CC[C@@H](O)C[C@@H]21	.	.	.	.	3%	.
Cc1ccc(C(=O)CN2CCOCC2)cc1	-19%	-2%	-10%	.	.	-1%
CCOC(=O)[C@]12Cc3c(cc(OC)c(OC)c3OC)[C@H]1N(CCC(=O)OC)C(=O)c1ccccc12	.	18µM*	.	-116*	.	16µM*
COc1cccc(/C=C/c2nc(S(=O)(=O)c3ccccc3)c(N3CCC(C(N)=O)CC3)o2)c1	-21%	?	-4%	-15	.	?
O=c1[nH]c(=O)n(CCC2=CCCCC2)c(O)c1C=NC1CCN(Cc2ccccc2)CC1	7%	15µM*	14%	?	-1%	16µM*
O=[N+]([O-])c1cc(-c2ccc([As](=O)(O)O)cc2)ccc1[As](=O)(O)O	.	.	.	.	35µM*	.
O=C1CN=C(c2cccc(Br)c2)c2cc(Br)ccc2N1	-29%	-4%	-34%	?	.	16µM*
O=C(Nc1cccc2ccccc12)N1Cc2ccccc2-n2nncc2C1	0%	-27%	0%	25	.	?
CCc1nnc(NC(=O)CSc2ccc(-c3ccco3)nn2)s1	0%	5%	7%	0	22µM*	29%
Cc1noc(C(=O)Nc2sc3c(c2C#N)CCC3)c1Cl	-7%	?	-13%	32	-8%	?
CCC1(CCC(C)C)C(=O)NC(=O)NC1=O	.	?	.	.	.	-28%[92.5 µM]
O=C(C[C@@H]1C[C@@H]2c3cc(NS(=O)(=O)c4ccc(F)cc4)ccc3O[C@@H]2[C@H](CO)O1)N1CCc2ccccc2C1	-1%	?	-3%	-25	.	-22%
O=C1c2ccccc2-c2cccc3cccc1c23	-29%	21µM*!	0%	-17	12%[56.1 µM]	18µM*!
CCOC(=O)[C@]12Cc3c(cc(OC)c(OC)c3OC)[C@H]1N(Cc1ccccc1)C(=O)c1ccccc12	-3%	?	3%	?	.	16µM*
CN(C)C(=O)C(CCN1CCC(O)(c2ccc(Cl)cc2)CC1)(c1ccccc1)c1ccccc1	-25%	8.2µM*	11%	-59*	11%[56.1 µM]	5.2µM*!
COc1ccc(NC(=O)c2ccco2)cc1NC(=O)COc1cccc(C)c1C	3%	?	1%	.	1%	?
CN1C(=O)N(C)C(=O)C(CCc2ccncc2)(Cc2ccc3c(c2)OCO3)C1=O	-26%	?	14%	-9	1%	16µM*
CCSc1nnc(NC(=O)c2cccn(Cc3ccc(Cl)cc3)c2=O)s1	-7%	0%	10%	.	-7%	1%
CC12C=CC(=O)C=C1CCC1C2=CCC2(C)C1CC[C@@H]2C(=O)CN1CCN(c2cc(N3CCCC3)nc(N3CCCC3)n2)CC1 (stereo partly specified)	.	.	.	.	15%	.
SMILES	HepG2 viability	DT40 TDP1 CPT	TGFb SMAD3 inh	IL1B secr inh	TDP1 block	TDP1 cell noCPT
C[C@]12CC[C@@H](O)CC1=CCC1C2CC[C@]2(C)C(=O)[C@H](F)CC12 (stereo partly specified)	-3%	-22%	6%	6	1%	-19%
CN(Cc1ccccc1)C1CCCN(C(=O)COc2ccccc2Cl)C1 (stereo unspecified)	-32%	?	2%	-8	4%	16µM*
COC(=O)C1=C(c2ccccc2OCc2ccccc2)C[C@@H]2CC[C@H]1N2C(=O)NCCN1CCOCC1	-3%	-23%	-1%	-7	-2%	-25%
CC/C(=C\C=C\[C@@H]1C=C[C@@H]2CCC[C@H]2[C@@H]1C(=O)c1ccc[nH]1)[C@@H]1O[C@@H]([C@@H](C)C(=O)O)CC[C@@H]1C	16µM*	7.3µM*	11µM*	0	2%	5.8µM*
O=C1NC(=O)N(Cc2ccccc2)C(=O)/C1=C\c1ccco1	2%	21µM*	9%	-6	-6%	13µM*
CC1(C)C(C(=O)NCc2ccco2)C1(C)C	-31%	6%	?	0	5%	-16%
CCOC(=O)[C@]12Cc3cc(Cl)ccc3[C@H]1N(C(C)C)C(=O)c1ccccc12	.	2.6µM*	.	.	.	3.3µM*
CN(C)C(=O)CCSC(SCCC(=O)O)c1cccc(/C=C/c2ccc3ccc(Cl)cc3n2)c1 (stereo unspecified)	.	?	.	.	6%	17µM*
CN1C2CC(OC(=O)C(CO)c3ccccc3)C[C@@H]1[C@H]1OC21 (stereo partly specified)	.	3%	.	.	11%[56.1 µM]	-1%
COc1cc(CN2CCc3nc(N4CCN(c5ccccc5F)CC4)ncc3C2)ccc1OC(C)C	-12%	?	-17%	.	6%	-26%
Cc1oc(-c2cccc(Cl)c2)nc1CN1CCC(C(=O)NC(C)c2ccccc2)CC1 (stereo unspecified)	-22%	4.1µM*	?	.	5%	4.6µM*
COc1ccc(N2C(=O)NC(=O)/C(=C\c3ccccc3[N+](=O)[O-])C2=O)cc1	2%	-19%	0%	6	-6%	-11%
COC(=O)[C@H]1C[C@@H]1[C@H](NP(=O)(c1ccccc1)c1ccccc1)c1ccccc1	10%	?	0%	28	-1%	?
c1nc[nH]n1	.	.	.	.	5%	.
CCC(=O)c1ccc(OCC(=O)N2CCN(CC(=O)Nc3ccccc3C(F)(F)F)CC2)cc1	-5%	?	2%	10	-2%	15µM*
COc1ccc(C=C(C#N)c2ccc(OC)cc2)cc1	-21%	?	1%	-58*	.	?
CC(=O)c1cccc(NC(=O)c2cccn(Cc3cccc(C)c3)c2=O)c1	-32%	23µM*	-42%	.	-5%	21µM*
